VACV Venus inh: inhibitors of vaccinia virus (Venus reporter); AID 720580; Vaccinia virus Venus reporter expression, fluorescence; 330,000 tested, 0.46% active; Potency, µM (doses to about 36.5 µM), for the others: at the highest dose activity change, negative = inhibition, actives largely listed as inhibitors; calls by dose curve; tested in A549 cells; also: nearly all actives have a fitted effect of over 30% in size
AmpC inh detg: blocks E. coli AmpC beta-lactamase in detergent assay. Potency, µM (series often up to 114 µM), for inactives: top-dose activity change, negative = inhibition, hits mostly inhibitors. AID 485294. 370,000 tested, 0.041% active. P00811. AmpC hydrolysis of nitrocefin, absorbance 480 nm, 0.01% Triton;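 also: 0% = no-compound wells and -100% = no-enzyme wells; nearly all actives have a fitted effect of over 25% in size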
Target sequence (P00811 whole entry, looked up): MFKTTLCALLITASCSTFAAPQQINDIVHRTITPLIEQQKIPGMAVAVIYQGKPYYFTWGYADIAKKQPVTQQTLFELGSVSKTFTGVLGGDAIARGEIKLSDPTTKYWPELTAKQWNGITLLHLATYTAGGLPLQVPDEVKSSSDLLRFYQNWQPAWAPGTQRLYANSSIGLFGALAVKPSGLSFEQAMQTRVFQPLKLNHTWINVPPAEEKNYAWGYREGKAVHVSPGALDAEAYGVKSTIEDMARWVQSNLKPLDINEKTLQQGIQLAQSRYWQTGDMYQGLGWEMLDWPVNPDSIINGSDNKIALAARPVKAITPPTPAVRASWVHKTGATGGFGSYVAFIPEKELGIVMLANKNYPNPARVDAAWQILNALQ
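AmpC (5.3 nM in the dispensed reagent) in 20 mM phosphate pH 7.0 with 0.01% (detergent screen) or 0.0001% Triton X-100 was preincubated with compounds for 15 min at room temperature. Nitrocefin was then added from an 800 uM solution, and hydrolysis was followed at 480 nm.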
VACV mCherry inh: inhibitors of vaccinia virus infection (mCherry reporter signal); AID 720579; 310,000 tested, 0.63% active; Potency, µM (series often up to 36.5 µM), without a hit: top-dose activity change, negative = inhibition, usual class: inhibitors; Vaccinia virus mCherry reporter infection, fluorescence; calls by dose curve; tested in A549 cells; also: nearly all actives have a fitted effect of over 35% in size
AmpC inh no detg: inhibitors of E. coli AmpC beta-lactamase without detergent; AmpC nitrocefin hydrolysis, absorbance 480 nm, 0.0001% Triton; 330,000 tested, 0.52% active; Potency, µM (series often up to 57.1 µM), for inactives: at the highest dose activity change, negative = inhibition, actives largely listed as inhibitors;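 also: plate controls were no compound for no effect and no enzyme for full effect; nearly all actives have a fitted effect of over 20% in size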
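AmpC (5.3 nM in the dispensed reagent) in 20 mM phosphate pH 7.0 with 0.01% (detergent screen) or 0.0001% Triton X-100 was preincubated with compounds for 15 min at room temperature. Nitrocefin was then added from an 800 uM solution, and hydrolysis was followed at 480 nm.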
Numbers without * were called inactive; i = inactive; u = inconclusive; x = no result given; [ ] = remark or other dose. A selection: hits, their analogues and other compounds. The true share with any hit is near 1.1%. Unless noted, calls follow the shape of the dose curve; as a rule, active = well fitted curve in the direction sought with a large enough effect; inconclusive = small, poorly fitted or top-dose-only effect, or another doubt; inactive = no such curve, though single readings can be large; an effect the other way counts as inactive or inconclusive. Unless noted, % is scaled to controls: 0 for no effect and ±100 for the full control effect; potency is read from the fitted curve at half-maximal effect.

SMILES	VACV Venus inh	AmpC inh detg	VACV mCherry inh	AmpC inh no detg
C#CCN(C[C@@H]1[C@@H](OC(=O)NCc2ccccc2F)[C@@H](OC(=O)NCc2ccccc2F)Cn2c(=O)ccc(=O)n21)S(=O)(=O)c1ccc(C)cc1	7.08µM*	x	u	x
COc1cc(-c2ccc(Cl)cn2)cc2c1OCCN(S(=O)(=O)C[C@]13CC[C@H](CC1=O)C3(C)C)C2	-7.7%	x	-18.0%	x
Nc1c(S(=O)(=O)c2ccccc2)c2nc3ccccc3nc2n1/N=C/c1cccc(O)c1	11.2µM*	u	x	-29.3%
COCc1c(C(=O)NC2CCCCCC2)cnn1-c1nccc(-c2cc(C)sc2C)n1	-6.1%	x	-11.5%	x
CC(=O)Nc1sc(N/N=C\c2ccccc2Cl)nc1-c1cccs1	u	-10.7%	11.2µM*	-7.5%
O=C(COc1ccc(F)cc1)Nc1nc(-c2ccccn2)cs1	-12.3%	u	-28.5%	-8.8%
CCOC(=O)c1sc(NC(=O)Nc2ccccc2)cc1C	12.6µM*	-1.4%	15.8µM*	-38.9%
CNCCNC[C@H](Cc1cccc2ccccc12)NCCc1ccccc1	-12.5%	x	u	39.8%
CCN1CCN(C(=O)CS(=O)(=O)Cc2nc(-c3ccc(C)cc3)oc2C)CC1	-15.9%	-16.4%	3.8%	10µM*
COc1cc2nc(N3CCN(c4cc(C)ccc4C)CC3)nc(N)c2cc1OC	10µM*	4.4%	u	106.8%
O=C(/C=C/c1cccc(F)c1)Nc1ccc(S(=O)(=O)Nc2ncccn2)cc1	-8.9%	-2.9%	u	11.2µM*
COc1ccccc1CNC(=O)c1cnn(-c2nccc(-c3cccs3)n2)c1C	-12.9%	x	-8.6%	x
COc1cccc2sc(N3CCN(C(=O)c4ccc([N+](=O)[O-])o4)CC3)nc12	12.6µM*	-1.5%	8.91µM*	156.0%
C=C1C=C(C)n2ncc(C(=O)NCCCCCC)c2N1	-20.0%	x	-4.7%	x
COc1ccc(-n2c(Cc3cccn3C)nnc2SCC(=O)Nc2ccc(Cl)cc2)cc1	x	5.5%	x	1µM*
Cc1c(C(=O)N2CC3CCC2C3)sc2ncnc(NCCc3ccccn3)c12 (stereo unspecified)	-7.5%	x	-13.3%	x
CCC1CN(CC(=O)NC(c2ccccn2)C(F)(F)F)Cc2cc(OC)ccc2O1 (stereo unspecified)	3.9%	x	-12.1%	x
Clc1ccc(SCc2cc(N3CCOCC3)nc(-c3ccccn3)n2)cc1	u	-12.7%	7.94µM*	103.8%
Cc1cccc(S(=O)(=O)c2c(N)n(/N=C/c3ccccc3)c3nc4ccccc4nc23)c1	x	-3.6%	x	-18.1%
Cn1nccc1C(=O)NCC1CCC2(CCN(Cc3ccc(-c4ccc(Cl)cc4)o3)CC2)O1 (stereo unspecified)	-24.4%	x	-26.0%	x
CC(C)Cc1nc2cc(NS(=O)(=O)N(C)C)cc(C(=O)N3CCOc4ccccc4C3)c2n1C	-8.2%	x	-14.5%	x
COc1ccc(OC)c(N(CC(=O)N2CCCCC2)S(=O)(=O)c2ccc(OC)c(OC)c2)c1	6.1%	1.2%	-8.3%	72.8%
Cc1ccccc1C(=O)NC(=S)Nc1ccccc1C(=O)O	-13.9%	-1.9%	i	-11.9%
CCOc1ccc(Nc2cc(C)c3ccccc3n2)cc1	x	-7.4%	x	u
COc1cc2c(NC3CCN(C)CC3)nc(N3CCCN(C)CC3)nc2cc1OCCCCCC(N)=O	-14.6%	x	i	x
SMILES	VACV Venus inh	AmpC inh detg	VACV mCherry inh	AmpC inh no detg
O=C(CSCc1c(Cl)cccc1Cl)NN=C1CCCC1	-7.0%	8.4%	-6.6%	-35.7%
C=CCC[C@H](Cc1ccc(F)cc1)C(=O)OC[C@H](Cc1c[nH]c2ccccc12)NC(=O)[C@@H](CC=C)CC(=O)N[C@@H](CO)Cc1ccccc1	10µM*	x	-29.7%	-35.5%
Cc1cc2c(cc1C)C(c1cccc([N+](=O)[O-])c1)CC(=O)N2 (stereo unspecified)	1µM*	-5.3%	0.355µM*	-12.0%
CC(=O)OCCNc1cc(Sc2nc3ccccc3[nH]2)c2nonc2c1[N+](=O)[O-]	112µM*	-6.9%	u	-12.4%
CC(=O)c1ccc(F)c(-c2cc(C)cc3c2OC(CNC(=O)C2CCCCN2C)C3)c1 (stereo unspecified)	-7.3%	x	-20.8%	x
COc1cccc(CNC(=O)c2c(OC)cc(=O)n3c2CCN(C(=O)c2csc(C)n2)CC3)c1	-10.1%	x	-14.6%	x
CCc1nc(SCC(=O)N2CCN(c3ccccc3)CC2)c2c(=O)n(C)c(=O)n(C)c2n1	x	-5.5%	x	-1.0%
CCOC(=O)N1CCN(c2cc(=O)n(-c3ccc(Br)cc3)c(=O)[nH]2)CC1	0.0%	u	-13.2%	0.562µM*
Cc1ccc(NC(=S)NC2CCSc3ccccc32)cc1C (stereo unspecified)	-24.8%	-3.7%	-22.1%	11.2µM*
CC1(C)Oc2ccc3ccc(=O)oc3c2C[C@H]1O[C@@H]1O[C@H](CO)[C@@H](O)[C@H](O)[C@H]1O	-2.1%	x	i	-8.1%
COc1ccc(CC2NCC(O)C2OC(C)=O)cc1 (stereo unspecified)	0.112µM*	x	0.0089µM*	x
Cc1cc(C)n(CCC(=O)N/N=C/c2ccc(O)cc2O)n1	u	-4.9%	20µM*	-15.6%
CN(C)CC(C)(O)c1ccc2c(c1)CN(Cc1cccn1-c1cccnc1)CCO2 (stereo unspecified)	-6.9%	x	-14.9%	x
O=C(Nc1nccs1)c1cc2sccc2n1Cc1ccc(F)cc1	-17.1%	-9.8%	i	22.4µM*
COc1cc(=O)n2c(c1C(=O)N(C)Cc1nonc1C)CCN(C(=O)C1C(C)(C)C1(C)C)CC2	0.0%	x	i	x
CCN(CC)CCCNc1ccc2ncn3c4ccc(O)cc4c(=O)c1c23	u	x	0.891µM*	x
O=[N+]([O-])c1ccc(NC(=S)NCCc2ccccc2)cc1	u	-5.1%	-24.2%	-42.8%
Cc1c(-c2ccccc2)n(O)[n+]([O-])c1-c1ccccc1	-11.2%	x	i	x
COc1cc2c(NC3CCN(C(C)C)CC3)nc(N3CCCN(C)CC3)nc2cc1OCCOCCN1CCCC1	3.55µM*	x	u	x
COc1cc(/C=N/NC(N)=S)cc(Br)c1OCc1ccccc1F	2.51µM*	1.3%	u	-54.0%
CC(=O)OC(C)(C)/C=C/C(=O)C(C)(O)C1C(O)CC2(C)C3CC=C4C(CC(O)C(=O)C4(C)C)C3(C)C(=O)CC12C (stereo unspecified)	39.8µM*	x	u	x
COc1ccc(-c2nn(-c3ccccc3)cc2C(=O)Nc2cccc(C(=O)O)c2)cc1[N+](=O)[O-]	x	-2.8%	x	3.55µM*
CCC(NC(C)C)C(O)c1ccc(O)c(O)c1 (stereo unspecified)	-11.6%	-11.3%	-12.6%	-23.9%
CC(C)c1c(C(=O)NCc2ccccn2)cnn1-c1nccc(-c2ccccc2F)n1	-20.9%	x	-1.9%	x
O=C(CSCc1ccccc1Cl)NN=C1CCCCCC1	-25.4%	4.1%	-3.4%	0.224µM*
SMILES	VACV Venus inh	AmpC inh detg	VACV mCherry inh	AmpC inh no detg
NC(=S)N/N=C1\CC(c2ccc3c(c2)OCCO3)Oc2ccc(F)cc21 (stereo unspecified)	u	9.1%	11.2µM*	-34.9%
Cc1nc(NCc2c(F)cccc2F)sc1-c1ccn(CCN2CCOCC2)n1	-3.3%	x	-10.2%	x
COc1ccc(NC(=O)C2CCCCN2S(=O)(=O)c2ccc(F)cc2)cc1 (stereo unspecified)	-6.7%	12.5%	-13.1%	3.16µM*
CN(C)CCNC(=O)c1ccc(Sc2ccc(Br)cc2)c([N+](=O)[O-])c1	u	4.0%	10µM*	86.0%
CCOC(=O)N1CCC(NC(=O)c2ccc(CO)c(C(=O)NC3CCN(C(=O)OCC)CC3)c2)CC1	-10.3%	u	i	13.1%
OCC1OC(n2cnc3c(Cl)ncnc32)C(O)C1O (stereo unspecified)	13.1%	x	-23.8%	x

Bioassay records: PubChem BioAssay, National Center for Advancing Translational Sciences (NCATS)
